Out of some 340,000 compounds screened, about 2,100 (0.62%) were called active. Not all results are given here. Results with a measured potency or affinity are listed apart. Unmarked numbers belong to inactive results.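 Rule for the calls: active = first-screen hits whose inhibition reached a set limit at any dose in the follow-up dose series; inconclusive = inhibition above the set first-screen limit but never retested; inactive = the rest.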

The values that follow come from PubChem BioAssay AID624330 (Southern Research Specialized Biocontainment Screening …, 2012).

Rac GTPase-activating protein 1 (Homo sapiens), sequence (Q9H0H5 whole entry, looked up): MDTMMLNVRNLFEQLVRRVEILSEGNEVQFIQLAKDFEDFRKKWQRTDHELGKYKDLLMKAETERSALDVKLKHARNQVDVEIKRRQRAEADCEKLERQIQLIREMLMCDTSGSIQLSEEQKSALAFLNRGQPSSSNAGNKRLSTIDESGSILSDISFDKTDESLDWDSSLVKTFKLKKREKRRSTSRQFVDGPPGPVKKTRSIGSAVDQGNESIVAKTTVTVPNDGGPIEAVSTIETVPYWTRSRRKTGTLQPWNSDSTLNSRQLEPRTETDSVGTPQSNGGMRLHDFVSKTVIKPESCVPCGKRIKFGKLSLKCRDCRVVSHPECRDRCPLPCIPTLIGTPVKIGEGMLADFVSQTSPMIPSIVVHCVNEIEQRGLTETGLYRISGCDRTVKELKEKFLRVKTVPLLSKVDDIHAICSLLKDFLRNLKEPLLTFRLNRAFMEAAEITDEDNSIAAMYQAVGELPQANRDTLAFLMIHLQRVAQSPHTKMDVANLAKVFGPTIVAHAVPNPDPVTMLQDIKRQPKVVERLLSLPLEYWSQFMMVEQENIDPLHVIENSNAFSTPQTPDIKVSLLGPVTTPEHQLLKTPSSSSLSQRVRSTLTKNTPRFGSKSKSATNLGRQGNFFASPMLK

The experiment addresses Rac GTPase-activating protein 1 (Homo sapiens) (UniProt Q9H0H5). Nature of the experiment: blockers of MgcRacGAP-driven Rac1 GTP hydrolysis – biochemical, ADP Hunter fluorescence, primary and confirmatory, confirmation (AID 624330).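 Note: fluorescence reports GDP produced by GAP-driven GTP hydrolysis.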 The settings on record: MgcRacGAP-stimulated Rac1 GTP hydrolysis, at 30 µM, stronger effect = higher value, GST-tagged Rac1 F28L mutant substrate.
With `COC(=O)CCCCC(=O)C1C(=O)CC(C)(C)C(C(=O)OC)C1=O` (configuration not stated), the inhibition was 2.31%. As to `CC1(C2CC(C(F)(F)F)n3nc(C(=O)O)cc3N2)CC1` (configuration not stated), the inhibition is 5.89%. Turning to `O=C(Nc1ccc(C(=O)N2CCCCC2)cc1)c1ccccc1Br`, the inhibition was 3.41%. Take `COc1ccc(/C=C/C(=O)Oc2ccc(/C=N/NC(=O)c3ccccc3)cc2)cc1OC`: the inhibition was 3.85%. Next, `O=C(CN1CCN(Cc2ccccc2)CC1)N/N=C/c1cccs1`: 2.1%.

With `N/C(Cc1ccc([N+](=O)[O-])cc1)=N\OC(=O)C(c1ccccc1)c1ccccc1`, the inhibition was 8.53%.

`NC(CSCc1ccccc1Cl)C(=O)O` (configuration not stated): the inhibition is -0.96%. On to `CCc1ccc(OCC(=O)N2CC(C(N)=O)Oc3ccccc32)cc1` (configuration not stated), for which the inhibition was 4.28%. For `COc1ccc(/C=C(\C#N)C(=O)c2c(C)[nH]c3ccccc23)cc1OC`, the inhibition was 10.7%. As for `COc1cc(/C=C(\C#N)C(=O)c2c(C)[nH]c3ccccc23)cc(OC)c1OC`, the inhibition was 15.4%. Next, `Cc1ccc2nc(/C(C#N)=C/c3ccccc3C(=O)O)[nH]c2c1`: 16%; `COc1cc(/C=C(/C#N)c2nc3ccccc3c(=O)[nH]2)ccc1O`: 19.3%; `COc1cc(/C=C(\C#N)c2nc3ccccc3[nH]2)cc(Br)c1OCc1ccc(F)cc1`: 6.53%.

In the case of `COc1cc(/C=C(\C#N)c2nc3ccccc3[nH]2)cc(Br)c1OCc1ccccc1`, the inhibition was 6.48%. For the compound `COc1ccc(/C=C(\C#N)c2nc3ccccc3[nH]2)cc1O`, the inhibition was 18.2%.

As to `Cc1cc2nc(/C(C#N)=C/c3ccncc3)[nH]c2cc1C`, the inhibition was 10.2%. As to `O=C(CCn1cnnn1)NC1CCCN(Cc2ccccc2F)C1` (configuration not stated), the inhibition was -0.5%.

As for `CN(C)c1ccc(C=NNC(=O)c2cccnc2)cc1`, the inhibition was 1.95%. Turning to `CCCCN(C(=O)c1ccc2c(c1)S(=O)(=O)N=C1CCCCCN12)c1c(N)n(CCCC)c(=O)[nH]c1=O`, the inhibition is -0.05%. Consider `CC1C(=O)Nc2ccc(S(=O)(=O)NCc3ccc(Cl)cc3)cc2NC1=O` (configuration not stated), for which the inhibition was 7.58%. The result for `Cc1ccc(F)cc1NC(=O)CCOc1ccccc1` reads -2.1%. Regarding `CCCc1cc(=O)n2nc(N3CCC(C(=O)NCc4ccco4)CC3)sc2n1`, the inhibition is 4.69%. The result for `COc1cc2c(cc1NC(=O)c1ccncc1)oc1ccccc12` reads 14.9%. Take `C=Cn1cc(CNC[C@H]2O[C@@H](n3ccc(N)nc3=O)[C@H](O)[C@@H]2O)c(C)n1`: the inhibition was 0.77%. Consider `COc1ccc(CCNS(=O)(=O)c2ccc(-n3cnnn3)cc2)cc1OC`, for which the inhibition is 4.09%.

Take `O=C(Nc1nc2ccccc2[nH]1)Nc1ccccc1F`: the inhibition was -2.47%. Consider `CCCc1ccc2oc(C(=O)N3CCCC3)c(C)c2c1`, for which the inhibition is 3.8%.

On to `O=C(NC1CCN(S(=O)(=O)c2ccc(F)cc2)CC1)c1cccc(F)c1`, for which the inhibition was 4.4%. Next, `Cc1ccc(-n2nc3cc(C)c(N)cc3n2)cc1`: 8.27%. Turning to `Cc1cc2nc3ccc(N(C)C)cc3nc2cc1N`, the inhibition is 18.1%. As to `CS(=O)(=O)N1CCN(c2ccccc2NC(=O)c2ccc(Cl)cc2)CC1`, the inhibition is 13.8%. Next, `O=[N+]([O-])c1c(Nc2ccccc2O)cc(Cl)c2nonc12`: 16.1%; `O=[N+]([O-])c1ccc2nonc2c1Nc1ccccc1`: 5.91%; `O=[N+]([O-])c1c(Nc2ccc(O)cc2)cc(Cl)c2nonc12`: 16.8%.

As to `CC(=O)c1ccc(Nc2ccc([N+](=O)[O-])c3nonc23)cc1`, the inhibition is 4.9%. Take `CN(C)c1cc(Nc2ccc(O)cc2)c([N+](=O)[O-])c2nonc12`: the inhibition is 13.9%. Take `O=[N+]([O-])c1ccc(Nc2ccccc2O)c2nonc12`: the inhibition was 19.7%. `Cn1c(/N=C/c2ccccc2[N+](=O)[O-])nc2ccccc21`: the inhibition was 2.88%. Regarding `CC(=O)N1CCC(N(CCN2CCOCC2)C(=S)Nc2cc(C)cc(C)c2)CC1`, the inhibition is 9.32%. `Cc1ccc2cc(CN(CC(C)C)S(=O)(=O)c3cccc4nonc34)c(=O)[nH]c2c1`: the inhibition was 9.22%. Regarding `CC(/C=C/C=C/c1ccccc1)=N/NC(=O)C(O)c1ccccc1` (configuration not stated), the inhibition was 13.5%. Next, `OCCOCCNc1ncnc2sc(-c3ccccc3)cc12`: 23%; `C=COCCCNc1ncnc2sc(-c3ccccc3)cc12`: 23.7%; `O=C(NCCCN1CCCC1)c1ccc2c(c1)N(Cc1ccc(F)cc1)C(=O)c1ccccc1S2=O` (configuration not stated): 6.31%. The result for `CSc1n[nH]c(NCc2ccc(C)cc2)n1` reads -0.45%; that for `Nc1nc(N)c2[nH]c(-c3ccccc3)nc2n1`, 6.78%.

Consider `CC(C)(C)c1nc(N)nc(=O)[nH]1`, for which the inhibition is 4.68%. As to `COc1cc(O)c2c(c1)COC2=O`, the inhibition is 4.96%. In the case of `C=CCc1cc(OC)ccc1OCCON1C(=O)CCC1=O`, the inhibition was 8.6%. The result for `CN(C)c1cccc(C(=O)OCC(=O)NC(=O)NCc2ccccc2)c1` reads -0.47%; that for `CCOC(=O)c1cnc(Nc2ccccc2)nc1C(F)(F)F`, 1.7%. With `Cc1c(N=Cc2ccc(-c3ccc(Cl)cc3)o2)c(=O)n(-c2ccccc2)n1C`, the inhibition was 3.54%. Take `O=C(Cc1cccc(C(F)(F)F)c1)OCN1C(=O)c2ccccc2C1=O`: the inhibition was 4.25%. As for `CCCCCC(=O)Nc1cc(S(=O)(=O)N2CCCCC2)ccc1N1CCCCC1`, the inhibition was 9.51%.

For `CCS(=O)(=O)c1ccc(O)c(NC(=O)CCCC(=O)O)c1`, the inhibition was 13.8%. As to `Cc1ccc(-c2nc(CS(=O)(=O)CC(=O)NCc3cccc(F)c3)c(C)o2)cc1`, the inhibition is 7.24%.

With `CC#C[C@@H](CC)c1ccc2ccn(C)c2c1`, the inhibition is 9.11%. Next, `O=C1c2cc(CO)cc(O)c2C(=O)c2c(O[C@@H]3OC(CO)[C@@H](O)[C@@H](O)[C@@H]3O)cccc21` (some centres not stated): 7.99%; `O=C1c2c(O)cccc2C(C2OC(CO)[C@@H](O)[C@H](O)[C@H]2O)c2cc(CO)cc(O)c21` (some centres not stated): 11.8%; `Cc1ccc2c(C(=O)N3CCN(c4ccccc4)CC3)cc(-c3cccnc3)nc2c1C`: 6.48%.

For the compound `COC(=O)CC1SC(=O)NC1=Nc1ccc(OC)cc1` (configuration not stated), the inhibition was 6.86%. On to `COC(=O)CC1SC(=O)NC1=Nc1ccc(C)cc1` (configuration not stated), for which the inhibition is 8.37%. As to `Cc1cc(Nc2ccccc2Cl)n2nnnc2n1`, the inhibition was 2.54%. Consider `COC(=O)CSc1nc(N)c2c3c(sc2n1)C(c1ccccc1)SC(c1ccccc1)C3` (configuration not stated), for which the inhibition was 6.76%. Next, `O=C1C(=O)c2ccc(-c3ccccc3)cc2-c2ccccc21`: 7.95%; `O=C1C(=C(O)c2ccccc2)C(=O)c2ccccc21`: 8.92%; `COc1ccc(N(CC(=O)Nc2ccccc2F)S(=O)(=O)c2ccc(OC)c(OC)c2)cc1`: -10.3%. As for `COc1ccc(C(=O)Nc2cccc3nc(C)ccc23)cc1OC`, the inhibition is 12.2%. On to `CN(C)Cc1c(O)ccc2occ(C(=O)c3ccccc3)c12`, for which the inhibition was 6.64%. Next, `Cc1ccc(C(=O)c2coc3ccc(O)c(Cl)c23)cc1`: 16%; `COc1ccc(NC(=O)COc2ccc3c(c2)OCO3)cc1`: 6.39%. `COc1cccc(CN2CC(C(=O)NC3CCCCCC3)CCC2=O)c1` (configuration not stated): the inhibition was 2.79%. With `CC(C)c1ccccc1OCC(O)CN(CC(O)COc1cccc2ccccc12)C(C)C` (configuration not stated), the inhibition was 4.64%. Consider `CCN(CCNCC(O)COCc1ccc(Cl)cc1)c1cccc(C)c1` (configuration not stated), for which the inhibition was 31.7%.

Consider `C=CCOc1ccc(C(=O)Nc2ncn[nH]2)cc1`, for which the inhibition is 4.62%. On to `COc1ccc(NC(=O)C2CCCO2)cc1OC` (configuration not stated), for which the inhibition was 10.4%.

For `COc1ccc([C@@H](OC)[C@@]2(Cc3ccc(O)cc3)N=C(N)N(C)C2=O)cc1`, the inhibition was 0.02%.

Regarding `COc1ccc(NC(=O)c2ccccc2NC(=O)C2CCCO2)cc1` (configuration not stated), the inhibition was 10.5%.

Consider `CC(=Nc1ccc(C)cc1)c1sc2ccccc2c1O`, for which the inhibition was 2.37%. Take `CC(=Nc1ccccc1)c1sc2ccccc2c1O`: the inhibition is 19.1%. As for `O=c1[nH]c(SCc2ccccc2)nc2ccsc12`, the inhibition was 6.38%. For the compound `O=C(NCc1ccccc1)/C(=C/c1ccccc1)NC(=O)c1ccco1`, the inhibition was 2.6%. On to `O=C(NCc1ccccc1)/C(=C\c1ccccc1)NC(=O)c1ccco1`, for which the inhibition is 6.99%. For `COc1ccc(NC(=S)N2CCNC(=O)C2CC(=O)Nc2ccc(C)cc2)cc1` (configuration not stated), the inhibition is 15.2%.

As for `NNC(=O)CCN1CCN(C(c2ccccc2)c2ccccc2)CC1`, the inhibition was -8.98%. Consider `O=C(CCN1CCN(C(c2ccccc2)c2ccccc2)CC1)N/N=C/c1ccc(O)cc1O`, for which the inhibition was 30.9%. Take `COc1ccc(OC)c(/C=N/NC(=O)CCN2CCN(C(c3ccccc3)c3ccccc3)CC2)c1`: the inhibition is -2.42%. The result for `COc1ccc(/C=N/NC(=O)CN2CCCC2)cc1` reads -0.98%. For the compound `O=C(CCN1CCCCC1)N/N=C/c1ccc(Br)cc1`, the inhibition was 7.98%. Take `COc1ccc(/C=N\NC(=O)CCN2CCN(c3ccccc3)CC2)cc1OC`: the inhibition is 7.5%. For the compound `COc1ccc(Br)cc1/C=N/NC(=O)CN1CCCCC1`, the inhibition is 14.3%. For the compound `COc1cc(/C=N/NC(=O)CCN2CCN(c3ccccc3)CC2)cc(OC)c1OC`, the inhibition is 4.52%.

Turning to `CN(C)CCN(Cc1ccco1)S(=O)(=O)c1csc(C(N)=O)c1`, the inhibition was 4.25%.

For `O=C(c1ccccn1)N1CCN(C(=O)c2ccccn2)CC1`, the inhibition was 3.69%.

With `O=C(c1ccc(OC2CCN(CCCc3ccccc3)CC2)cc1)N1CCCC1`, the inhibition was 3.48%.

As for `NC(=O)NCC1CC1`, the inhibition was 4.2%. For the compound `O=C(OCC(=O)N1N=C(c2ccc(Cl)cc2)CC1c1ccco1)c1ccccc1O` (configuration not stated), the inhibition is 3.05%.

Broadly, the inhibition is the relative decrease from the control value, in per cent.
